# Laboratory results taken from ChEMBL document CHEMBL2218924, “A broad activity screen in support of a chemogenomic map for kinase signalling research and drug discovery” (Biochem J, 2013).
# Experiments:
# [1] = molecular target: T1, Ephrin type-A receptor 3 (Homo sapiens) (UniProt P29320); conditions: at 10 µM
# T1 sequence (whole entry): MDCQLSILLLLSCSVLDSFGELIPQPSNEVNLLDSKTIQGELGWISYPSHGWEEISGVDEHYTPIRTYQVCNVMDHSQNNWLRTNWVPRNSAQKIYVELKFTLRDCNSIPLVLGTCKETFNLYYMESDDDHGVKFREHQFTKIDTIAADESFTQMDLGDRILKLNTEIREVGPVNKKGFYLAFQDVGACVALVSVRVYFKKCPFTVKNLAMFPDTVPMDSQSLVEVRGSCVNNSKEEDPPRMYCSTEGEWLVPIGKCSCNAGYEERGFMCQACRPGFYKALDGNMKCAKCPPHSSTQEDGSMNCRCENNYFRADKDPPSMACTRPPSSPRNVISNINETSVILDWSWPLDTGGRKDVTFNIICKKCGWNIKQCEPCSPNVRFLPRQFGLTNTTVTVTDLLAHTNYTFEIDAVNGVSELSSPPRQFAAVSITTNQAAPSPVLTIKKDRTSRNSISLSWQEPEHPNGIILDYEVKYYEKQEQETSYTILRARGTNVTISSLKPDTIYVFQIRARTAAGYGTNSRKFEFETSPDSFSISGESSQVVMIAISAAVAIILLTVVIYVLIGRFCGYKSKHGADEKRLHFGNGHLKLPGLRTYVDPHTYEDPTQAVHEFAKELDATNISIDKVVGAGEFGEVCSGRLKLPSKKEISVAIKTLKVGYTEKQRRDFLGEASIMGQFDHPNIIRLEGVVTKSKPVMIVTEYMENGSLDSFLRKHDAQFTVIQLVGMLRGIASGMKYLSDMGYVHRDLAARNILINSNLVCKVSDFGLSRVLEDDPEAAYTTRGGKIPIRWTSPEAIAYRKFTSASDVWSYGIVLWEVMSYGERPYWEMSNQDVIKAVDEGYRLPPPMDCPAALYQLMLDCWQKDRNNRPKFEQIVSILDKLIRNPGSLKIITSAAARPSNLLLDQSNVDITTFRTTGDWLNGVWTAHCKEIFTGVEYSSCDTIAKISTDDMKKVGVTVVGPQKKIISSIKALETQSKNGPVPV
# [2] = molecular target: Ephrin type-A receptor 4 (Homo sapiens) (UniProt P54764); conditions: at 1 µM
# Sequence of Ephrin type-A receptor 4 (Homo sapiens) (P54764 whole entry): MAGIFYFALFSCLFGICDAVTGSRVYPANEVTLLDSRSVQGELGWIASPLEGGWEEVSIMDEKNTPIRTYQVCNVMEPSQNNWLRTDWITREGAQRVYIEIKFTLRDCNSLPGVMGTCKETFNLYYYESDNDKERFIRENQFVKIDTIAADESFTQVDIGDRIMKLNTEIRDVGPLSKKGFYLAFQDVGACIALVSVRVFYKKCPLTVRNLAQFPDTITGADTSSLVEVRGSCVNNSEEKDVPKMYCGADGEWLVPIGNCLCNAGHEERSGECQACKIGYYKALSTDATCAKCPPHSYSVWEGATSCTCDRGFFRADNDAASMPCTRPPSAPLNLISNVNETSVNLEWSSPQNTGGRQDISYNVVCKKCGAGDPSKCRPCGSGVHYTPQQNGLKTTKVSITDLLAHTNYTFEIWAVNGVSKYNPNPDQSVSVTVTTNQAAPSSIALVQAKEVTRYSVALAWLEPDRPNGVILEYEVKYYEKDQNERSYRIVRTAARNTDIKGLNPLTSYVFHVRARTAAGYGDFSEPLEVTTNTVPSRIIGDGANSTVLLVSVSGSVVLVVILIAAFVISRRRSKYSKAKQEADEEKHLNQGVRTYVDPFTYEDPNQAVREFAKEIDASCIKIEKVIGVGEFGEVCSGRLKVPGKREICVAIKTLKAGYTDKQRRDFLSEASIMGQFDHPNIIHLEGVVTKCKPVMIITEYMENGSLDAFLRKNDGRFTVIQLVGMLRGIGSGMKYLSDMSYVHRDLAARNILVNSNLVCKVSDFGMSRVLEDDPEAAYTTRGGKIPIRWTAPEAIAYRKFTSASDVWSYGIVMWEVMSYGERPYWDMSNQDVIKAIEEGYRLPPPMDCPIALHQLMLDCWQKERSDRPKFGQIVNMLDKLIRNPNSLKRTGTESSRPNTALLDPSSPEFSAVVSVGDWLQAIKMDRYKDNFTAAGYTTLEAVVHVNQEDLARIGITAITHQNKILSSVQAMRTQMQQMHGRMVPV
# [3] = molecular target: Ephrin type-A receptor 4 (Homo sapiens) (UniProt P54764); conditions: at 10 µM
# [4] = molecular target: Ephrin type-A receptor 5 (Homo sapiens) (UniProt P54756); conditions: at 1 µM
# Sequence of Ephrin type-A receptor 5 (Homo sapiens) (P54756 whole entry): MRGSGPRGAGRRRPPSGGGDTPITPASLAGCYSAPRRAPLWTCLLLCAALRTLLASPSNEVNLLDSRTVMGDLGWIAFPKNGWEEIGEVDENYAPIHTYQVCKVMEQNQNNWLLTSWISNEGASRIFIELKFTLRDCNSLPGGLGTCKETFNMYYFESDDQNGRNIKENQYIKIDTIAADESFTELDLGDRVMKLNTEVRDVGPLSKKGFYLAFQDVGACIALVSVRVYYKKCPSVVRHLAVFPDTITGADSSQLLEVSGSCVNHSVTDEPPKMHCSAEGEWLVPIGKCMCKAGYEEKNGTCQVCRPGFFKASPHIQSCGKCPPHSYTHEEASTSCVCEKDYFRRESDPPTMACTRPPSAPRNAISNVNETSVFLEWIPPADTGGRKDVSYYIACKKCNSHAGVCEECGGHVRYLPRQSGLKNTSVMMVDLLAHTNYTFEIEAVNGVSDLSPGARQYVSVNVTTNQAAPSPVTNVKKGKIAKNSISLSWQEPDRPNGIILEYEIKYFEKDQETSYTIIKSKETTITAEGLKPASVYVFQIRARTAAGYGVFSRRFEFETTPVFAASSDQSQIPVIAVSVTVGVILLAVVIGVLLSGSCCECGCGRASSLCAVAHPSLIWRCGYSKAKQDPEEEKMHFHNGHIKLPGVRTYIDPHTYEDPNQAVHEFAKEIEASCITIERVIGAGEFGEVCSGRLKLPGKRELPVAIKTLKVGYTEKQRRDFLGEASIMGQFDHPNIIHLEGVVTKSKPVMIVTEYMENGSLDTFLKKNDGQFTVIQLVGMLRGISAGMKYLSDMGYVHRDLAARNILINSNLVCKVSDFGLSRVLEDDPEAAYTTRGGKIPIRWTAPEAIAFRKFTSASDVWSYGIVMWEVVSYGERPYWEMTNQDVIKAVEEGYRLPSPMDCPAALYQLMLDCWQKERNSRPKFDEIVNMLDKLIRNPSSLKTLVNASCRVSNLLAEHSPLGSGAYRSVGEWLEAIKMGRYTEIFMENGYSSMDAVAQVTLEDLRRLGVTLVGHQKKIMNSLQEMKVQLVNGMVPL
# [5] = molecular target: Ephrin type-A receptor 5 (Homo sapiens) (UniProt P54756); conditions: at 10 µM
# [6] = molecular target: Ephrin type-A receptor 7 (Homo sapiens) (UniProt Q15375); conditions: at 1 µM
# Sequence of Ephrin type-A receptor 7 (Homo sapiens) (Q15375 28-998 limits assumed): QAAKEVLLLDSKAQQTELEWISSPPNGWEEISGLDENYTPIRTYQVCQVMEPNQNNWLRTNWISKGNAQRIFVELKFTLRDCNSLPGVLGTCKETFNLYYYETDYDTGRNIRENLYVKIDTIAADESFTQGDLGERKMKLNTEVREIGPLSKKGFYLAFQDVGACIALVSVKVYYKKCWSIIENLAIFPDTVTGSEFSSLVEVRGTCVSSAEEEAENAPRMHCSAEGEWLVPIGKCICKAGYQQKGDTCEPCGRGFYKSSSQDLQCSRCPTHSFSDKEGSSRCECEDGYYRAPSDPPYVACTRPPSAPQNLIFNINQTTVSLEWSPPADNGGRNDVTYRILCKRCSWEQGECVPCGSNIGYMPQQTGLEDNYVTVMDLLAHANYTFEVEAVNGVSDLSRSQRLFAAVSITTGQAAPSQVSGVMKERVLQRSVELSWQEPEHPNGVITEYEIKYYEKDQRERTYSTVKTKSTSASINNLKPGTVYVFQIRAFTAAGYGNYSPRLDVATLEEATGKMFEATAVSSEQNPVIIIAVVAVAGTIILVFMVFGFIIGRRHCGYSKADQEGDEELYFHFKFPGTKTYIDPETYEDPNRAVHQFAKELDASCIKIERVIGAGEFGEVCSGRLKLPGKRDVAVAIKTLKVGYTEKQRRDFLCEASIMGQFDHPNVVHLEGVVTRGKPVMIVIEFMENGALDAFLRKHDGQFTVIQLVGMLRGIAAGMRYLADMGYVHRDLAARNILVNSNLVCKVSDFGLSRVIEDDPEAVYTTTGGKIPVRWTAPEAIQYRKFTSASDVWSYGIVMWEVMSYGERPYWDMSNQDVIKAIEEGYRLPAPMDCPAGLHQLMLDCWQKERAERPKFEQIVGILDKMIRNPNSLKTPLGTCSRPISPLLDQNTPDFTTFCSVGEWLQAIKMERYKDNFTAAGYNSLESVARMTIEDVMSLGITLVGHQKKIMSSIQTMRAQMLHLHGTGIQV
# [7] = molecular target: Ephrin type-A receptor 7 (Homo sapiens) (UniProt Q15375); conditions: at 10 µM
# [8] = molecular target: T2, Ephrin type-A receptor 8 (Homo sapiens) (UniProt P29322); conditions: at 1 µM
# T2 sequence (whole entry): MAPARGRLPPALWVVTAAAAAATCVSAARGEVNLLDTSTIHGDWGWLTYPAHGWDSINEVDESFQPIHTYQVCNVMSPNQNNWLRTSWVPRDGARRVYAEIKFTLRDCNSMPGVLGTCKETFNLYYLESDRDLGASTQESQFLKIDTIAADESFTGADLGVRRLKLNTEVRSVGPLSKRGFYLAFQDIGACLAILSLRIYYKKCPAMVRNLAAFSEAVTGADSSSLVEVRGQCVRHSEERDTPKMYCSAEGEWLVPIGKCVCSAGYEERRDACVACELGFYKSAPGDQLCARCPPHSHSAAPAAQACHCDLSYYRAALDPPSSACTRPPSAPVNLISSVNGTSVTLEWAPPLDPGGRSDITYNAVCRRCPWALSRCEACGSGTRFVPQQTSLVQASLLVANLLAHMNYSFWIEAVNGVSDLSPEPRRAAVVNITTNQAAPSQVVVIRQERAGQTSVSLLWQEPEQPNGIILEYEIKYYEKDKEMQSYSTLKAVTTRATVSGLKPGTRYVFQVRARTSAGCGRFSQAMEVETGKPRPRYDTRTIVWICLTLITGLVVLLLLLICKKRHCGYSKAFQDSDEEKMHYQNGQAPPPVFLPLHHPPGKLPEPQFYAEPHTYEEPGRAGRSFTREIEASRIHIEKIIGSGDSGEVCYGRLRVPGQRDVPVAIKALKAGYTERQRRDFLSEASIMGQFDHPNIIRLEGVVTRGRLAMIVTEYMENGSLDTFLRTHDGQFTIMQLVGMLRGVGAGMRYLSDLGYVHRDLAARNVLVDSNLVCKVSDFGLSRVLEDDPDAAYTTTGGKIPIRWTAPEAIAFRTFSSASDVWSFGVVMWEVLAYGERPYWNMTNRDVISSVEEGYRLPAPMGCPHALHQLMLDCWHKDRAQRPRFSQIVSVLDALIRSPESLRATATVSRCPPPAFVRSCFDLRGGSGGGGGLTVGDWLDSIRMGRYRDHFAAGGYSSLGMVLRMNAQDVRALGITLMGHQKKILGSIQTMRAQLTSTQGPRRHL
# [9] = molecular target: T2, Ephrin type-A receptor 8 (Homo sapiens); conditions: at 10 µM
# [10] = molecular target: T3, Ephrin type-B receptor 1 (Homo sapiens) (UniProt P54762); conditions: at 1 µM
# T3 sequence (whole entry): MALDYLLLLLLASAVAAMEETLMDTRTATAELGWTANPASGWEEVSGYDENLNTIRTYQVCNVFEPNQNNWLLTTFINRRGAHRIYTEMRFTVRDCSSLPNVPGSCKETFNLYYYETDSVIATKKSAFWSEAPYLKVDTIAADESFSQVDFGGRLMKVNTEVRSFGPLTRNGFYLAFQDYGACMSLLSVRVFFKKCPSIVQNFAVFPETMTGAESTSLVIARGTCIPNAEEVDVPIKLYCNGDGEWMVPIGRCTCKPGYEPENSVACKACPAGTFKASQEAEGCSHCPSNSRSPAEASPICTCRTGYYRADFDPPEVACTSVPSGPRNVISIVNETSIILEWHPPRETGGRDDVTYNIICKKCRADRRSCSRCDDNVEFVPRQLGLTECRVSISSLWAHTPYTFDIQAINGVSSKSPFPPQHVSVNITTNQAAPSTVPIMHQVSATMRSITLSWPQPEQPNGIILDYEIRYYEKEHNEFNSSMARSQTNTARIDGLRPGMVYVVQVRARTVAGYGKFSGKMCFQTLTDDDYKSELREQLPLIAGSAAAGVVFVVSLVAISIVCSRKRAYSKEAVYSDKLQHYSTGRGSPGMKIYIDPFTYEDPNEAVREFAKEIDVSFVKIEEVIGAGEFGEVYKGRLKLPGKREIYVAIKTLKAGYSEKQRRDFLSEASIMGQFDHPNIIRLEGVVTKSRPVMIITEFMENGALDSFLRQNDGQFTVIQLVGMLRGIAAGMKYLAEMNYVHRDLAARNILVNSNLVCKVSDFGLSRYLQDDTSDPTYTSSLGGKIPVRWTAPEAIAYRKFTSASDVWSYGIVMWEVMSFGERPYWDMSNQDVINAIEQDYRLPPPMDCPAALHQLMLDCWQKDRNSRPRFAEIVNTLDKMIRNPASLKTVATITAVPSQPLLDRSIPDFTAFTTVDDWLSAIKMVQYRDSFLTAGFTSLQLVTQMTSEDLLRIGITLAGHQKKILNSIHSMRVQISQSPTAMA
compound,measurement,setting,value
CC(C)n1cnc2c(NCc3ccccc3)nc(NCCCO)nc21,residual activity,[1],101%
same,residual activity,[2],109%
same,residual activity,[3],104%
same,residual activity,[4],96%
same,residual activity,[5],84%
same,residual activity,[6],84%
same,residual activity,[7],78%
same,residual activity,[8],97%
same,residual activity,[9],94%
same,residual activity,[10],93%
